Here are results for 40 compounds from PubChem BioAssay (NCATS).

The source made the active and inactive calls. How the calls were made is not given here.
Potency means the concentration at half of the fitted maximal effect.

For this test, the system named is HIV-1 nucleocapsid protein NCp7 (binding to TG oligonucleotide). The experiment in a line: HIV Nucleocapsid (AID 346).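 Further: potency is for inhibitors that block NC binding and lower polarization.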 To be noted: HIV-1 NC / fluorescein-TGTGTGTG probe, fluorescence polarization. In short, it runs like this:
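Reagents dispensed (10 nM TG4xF, 100 nM HIV-1 NC), plates spun, compounds pin-transferred, then incubated 1 hr at room temperature before FP imaging. Buffer: Hepes pH 7.5, 250mM NaCl, 1uM ZnCl2, 100 uM TCEP, 5 mM 2-mercaptoethanol.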
On to `CCNc1ncc2ncc(=O)n(C)c2n1`, for which the Potency is > 20 µM (inactive).

With `CN(C)c1ncc2nc(-c3cccs3)c(=O)n(CCc3ccccc3)c2n1`, the Potency was > 20 µM (inactive).

As to `Cc1cccc(CNc2ncncc2-c2ccccc2C)c1`, the Potency was > 20 µM (inactive).

For the compound `Cn1c(=O)c(-c2ccc(F)cc2)nc2cnc(OCc3ccccc3)nc21`, the Potency is > 20 µM (inactive).

With `COCCn1c(=O)c(CCc2ccccc2)nc2cncnc21`, the Potency is > 20 µM (inactive).

Regarding `CN1CCN(c2ncc3nc(-c4ccccc4)c(=O)n(C)c3n2)CC1`, the Potency was > 20 µM (inactive).

As to `COc1ccc2[nH]cc(CCNc3ccnc(-c4cccc(C#N)c4)n3)c2c1`, the Potency was > 20 µM (inactive).

Regarding `COc1ccc(C(=O)N2CCC[C@@]3(CCN(C(=O)Nc4cccc(C#N)c4)C3)C2)cc1`, the Potency is > 20 µM (inactive).

On to `COc1cccc(Cn2c(=O)c(-c3ccc(Cl)cc3)nc3cnc(N4CCN(C)CC4)nc32)c1`, for which the Potency was > 20 µM (inactive).

For `CN(C)C(=O)c1ccc(-c2cc(-n3ccnc3)ncn2)cc1`, the Potency is > 20 µM (inactive).

With `Fc1ccc(Nc2ncnc3ccc(-c4ccoc4)cc23)cc1`, the Potency is > 20 µM (inactive).

Turning to `O=C(c1cnccn1)N1CCC2(CCCN(c3ccc(-c4ccccc4)cc3)C2)CC1`, the Potency was > 20 µM (inactive).

Consider `COc1cccc(Cn2c(=O)c(-c3cccs3)nc3cncnc32)c1`, for which the Potency was > 20 µM (inactive).

As for `O=c1c(-c2cccc(Cl)c2)nc2cncnc2n1Cc1ccccc1`, the Potency is > 20 µM (inactive).

Turning to `CN(C)c1ncc2nc(-c3ccc(F)cc3)c(=O)n(-c3ccccc3)c2n1`, the Potency is > 20 µM (inactive).

Regarding `COc1ccc(-c2nc3cnc(Nc4cccc(OC)c4)nc3n(C)c2=O)cc1`, the Potency was > 20 µM (inactive).

`Cc1ccccc1-c1ccc2ncnc(N3CCOCC3)c2c1`: the Potency was > 20 µM (inactive).

In the case of `CNc1ncnc2ccc(-c3ccccc3C#N)cc12`, the Potency was > 20 µM (inactive).

With `O=C(c1cnccn1)N1CCC2(CCN(Cc3cc(C(F)(F)F)cc(C(F)(F)F)c3)CC2)CC1`, the Potency is > 20 µM (inactive).

Consider `Cc1noc(C)c1-c1nc(N2CCOCC2)c2ccccc2n1`, for which the Potency was > 20 µM (inactive).

Take `N#CCCn1c(=O)c(-c2ccc(F)cc2)nc2cnc(Oc3cccc(Cl)c3)nc21`: the Potency is > 20 µM (inactive).

Turning to `CN(C)c1ncc2nc(-c3cc(F)cc(F)c3)c(=O)n(-c3ccccc3)c2n1`, the Potency is > 4 µM (inactive).

As for `Cn1cccc1C(=O)N1CCC[C@@]2(CCN(C(=O)Nc3cccc(F)c3)C2)C1`, the Potency was > 20 µM (inactive).

For the compound `O=c1c(-c2cccs2)nc2cnc(N3CCOCC3)nc2n1Cc1cccs1`, the Potency was > 4 µM (inactive).

For `O=C(c1cccc(F)c1)N1CCC2(CC1)CN(c1ccc(-c3ccccc3)cc1)C2`, the Potency was > 20 µM (inactive).

With `Cc1noc(C)c1C(=O)N1CCC2(CCN(Cc3cc(C(F)(F)F)cc(C(F)(F)F)c3)CC2)CC1`, the Potency is > 4 µM (inactive).

On to `N#CCCn1c(=O)cnc2cnc(Oc3ccccc3)nc21`, for which the Potency is > 20 µM (inactive).

In the case of `Cc1cccc(CNc2ncncc2-c2ccccc2C(F)(F)F)c1`, the Potency was > 20 µM (inactive).

Regarding `COc1ccccc1CCn1c(=O)c(-c2ccc(F)cc2)nc2cncnc21`, the Potency is > 20 µM (inactive).

As for `Cc1cccc(CNc2nc(-c3ccccc3CN(C)C)nc3ccccc23)c1`, the Potency was > 20 µM (inactive).

As for `COc1ccc(NC(=O)N2CC3(CCN(C(=O)c4ccncc4)CC3)C2)cc1`, the Potency was > 20 µM (inactive).

As to `O=C(Nc1cccc(F)c1)N1CCC2(CC1)CCN(C(=O)c1cc(C(F)(F)F)cc(C(F)(F)F)c1)CC2`, the Potency is > 20 µM (inactive).

In the case of `N#Cc1ccccc1-c1ccc2ncnc(N3CCNCC3)c2c1`, the Potency was > 20 µM (inactive).

Take `CN(C)Cc1ccccc1-c1cc(Nc2ccccc2)ncn1`: the Potency was > 20 µM (inactive).

For the compound `Cc1nc2cnc(N3CCN(C)CC3)nc2n(CCC#N)c1=O`, the Potency was > 20 µM (inactive).

Take `O=C(c1cnccn1)N1CCC[C@@]2(CCN(C(c3ccccc3)c3ccccc3)C2)C1`: the Potency was > 20 µM (inactive).

Consider `COCCn1c(=O)c(-c2ccc(OC)cc2)nc2cnc(OC)nc21`, for which the Potency was > 20 µM (inactive).

As for `COc1ncc2nc(-c3ccccc3)c(=O)n(Cc3cccs3)c2n1`, the Potency was > 20 µM (inactive).

As for `COCCn1c(=O)c(-c2cc(F)cc(F)c2)nc2cnc(N3CCOCC3)nc21`, the Potency is > 20 µM (inactive).

Take `Cn1cccc1C(=O)N1CCC[C@@]2(CCN(c3ccccn3)C2)C1`: the Potency is > 20 µM (inactive).
